Measured values as given in the supplement of paper PMC10849652.
Targets with a hit are over-represented here; the source holds about 7,900 in all. About 0.6% of all pairs of compound and target were hits.

Experiments:
Experiment in all cases: log2 fold change, soluble protein after heating vs DMSO (PISA); higher = thermal stabilisation; K562 cells, 10 uM, 30 min; active = over 0.2 and 3.5 SD of the protein, either way, in both replicates (recomputed)
[1] = compound: NC(=O)Nc1cc(-c2cccc(F)c2)sc1C(=O)N[C@H]1CCCNC1
How it was run: (§1)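 K562 cells at 2×10^6 cells/mL were treated with 10 μM compound for 30 min. Aliquots were heated for 3 min across 48°C-58°C, pooled, and extracted in PBS with 0.5% NP-40 at 4°C; soluble protein was the supernatant after 21,000xg for 90 min. Soluble protein was quantified by TMTpro 16plex LC-MS/MS with channel sums equalised, and reported as log2 fold change in thermal stability against DMSO controls, with values from duplicates.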

[2] = compound: NC(=O)c1cnc(N[C@@H]2CCCC[C@@H]2N)nc1Nc1cccc(-n2nccn2)c1
How it was run: as §1

[3] = compound: NC1(c2ccc(-c3nc4ccn5c(=O)[nH]nc5c4cc3-c3ccccc3)cc2)CCC1
How it was run: as §1

[4] = compound: NCC(=O)Nc1ccc(-n2nc(C(F)(F)F)cc2-c2ccc3c(ccc4ccccc43)c2)cc1
How it was run: as §1

entinostat = compound: Nc1ccccc1NC(=O)c1ccc(CNC(=O)OCc2cccnc2)cc1 [entinostat]
How it was run: as §1

vorinostat = compound: O=C(CCCCCCC(=O)Nc1ccccc1)NO [vorinostat]
How it was run: as §1

citarinostat = compound: O=C(CCCCCCNC(=O)c1cnc(N(c2ccccc2)c2ccccc2Cl)nc1)NO [citarinostat]
How it was run: as §1

silmitasertib = compound: O=C(O)c1ccc2c(c1)nc(Nc1cccc(Cl)c1)c1ccncc12 [silmitasertib]
How it was run: as §1

[5] = compound: O=C1NC(=O)C(c2cnc3ccccn23)=C1c1cn2c3c(cc(F)cc13)CN(C(=O)N1CCCCC1)CC2
How it was run: as §1

[6] = compound: c1cc(OCCN2CCCCC2)cc(-c2n[nH]c3ccc(-c4nnc[nH]4)cc23)c1
How it was run: as §1

Measured: log2 fold change

PC (UniProt P11498)
UniProt P11498, sequence (P11498 whole entry, looked up): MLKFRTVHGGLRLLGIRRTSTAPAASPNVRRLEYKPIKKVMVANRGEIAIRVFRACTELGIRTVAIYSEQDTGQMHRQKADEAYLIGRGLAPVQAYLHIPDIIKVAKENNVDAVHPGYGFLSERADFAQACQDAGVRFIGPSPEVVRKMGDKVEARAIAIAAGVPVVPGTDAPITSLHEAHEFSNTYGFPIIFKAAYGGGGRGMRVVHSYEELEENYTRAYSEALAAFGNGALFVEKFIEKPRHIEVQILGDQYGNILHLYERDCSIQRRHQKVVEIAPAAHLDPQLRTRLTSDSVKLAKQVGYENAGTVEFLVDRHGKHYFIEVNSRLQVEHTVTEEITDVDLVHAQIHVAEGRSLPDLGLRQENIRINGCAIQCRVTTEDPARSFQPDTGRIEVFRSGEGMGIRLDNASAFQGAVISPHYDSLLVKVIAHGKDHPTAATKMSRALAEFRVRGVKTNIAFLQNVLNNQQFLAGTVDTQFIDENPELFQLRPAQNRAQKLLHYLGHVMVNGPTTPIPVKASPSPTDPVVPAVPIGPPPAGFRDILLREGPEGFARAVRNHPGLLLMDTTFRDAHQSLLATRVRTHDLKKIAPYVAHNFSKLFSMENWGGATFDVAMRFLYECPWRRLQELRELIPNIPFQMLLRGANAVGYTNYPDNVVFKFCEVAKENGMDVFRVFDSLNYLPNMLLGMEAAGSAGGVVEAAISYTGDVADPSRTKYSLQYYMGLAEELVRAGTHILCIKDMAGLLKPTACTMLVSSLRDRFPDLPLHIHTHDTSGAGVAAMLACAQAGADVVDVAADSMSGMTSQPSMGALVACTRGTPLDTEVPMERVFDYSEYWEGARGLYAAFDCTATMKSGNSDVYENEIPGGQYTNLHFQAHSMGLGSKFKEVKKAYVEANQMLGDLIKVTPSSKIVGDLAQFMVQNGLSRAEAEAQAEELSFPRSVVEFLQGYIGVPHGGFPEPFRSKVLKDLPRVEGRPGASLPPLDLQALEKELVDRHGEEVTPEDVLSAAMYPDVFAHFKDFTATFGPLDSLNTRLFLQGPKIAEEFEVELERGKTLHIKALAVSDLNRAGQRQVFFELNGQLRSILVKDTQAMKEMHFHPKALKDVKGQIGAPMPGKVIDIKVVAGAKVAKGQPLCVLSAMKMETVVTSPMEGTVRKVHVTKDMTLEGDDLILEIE
inactive: [1] -0.025 | [2] 0.027 | [3] -0.084 | [4] 0.004 | entinostat -0.003 | vorinostat -0.044 | citarinostat 0.053 | silmitasertib -0.122 | [5] -0.099 | [6] 0.112

POLR2M (UniProt P0CAP2)
inactive: [1] -0.03 | [2] 0.035 | [3] -0.045 | [4] -0.085 | entinostat -0.032 | vorinostat -0.091 | citarinostat -0.019 | silmitasertib 0.043 | [5] 0.009 | [6] -0.008

PDIK1L (UniProt Q8N165)
active: [1] 0.566
inactive: [2] -0.025 | [3] -0.075 | [4] -0.225 | entinostat -0.094 | citarinostat 0.016 | silmitasertib 0.035 | [5] 0.019 | [6] -0.162

PCBP1 (UniProt Q15365)
inactive: [1] 0.007 | [2] -0.015 | [3] -0.069 | [4] -0.021 | entinostat 0.044 | vorinostat 0.055 | citarinostat 0.075 | silmitasertib 0.028 | [5] -0.046 | [6] 0.002

PBK (UniProt Q96KB5)
inactive: [1] -0.1 | [2] -0.045 | [3] -0.098 | [4] -0.088 | entinostat 0.095 | vorinostat 0.154 | citarinostat 0.119 | silmitasertib 0.157 | [5] 0.02 | [6] -0.011

POLR2C (UniProt P19387)
inactive: [1] -0.046 | [2] -0.026 | [3] -0.131 | [4] -0.196 | entinostat -0.031 | citarinostat 0.017 | silmitasertib 0.118 | [5] -0.023 | [6] -0.195

PNN (UniProt Q9H307)
active: [6] -0.446
inactive: [1] -0.018 | [2] -0.24 | [3] 0.053 | entinostat 0.021 | vorinostat 0.045 | citarinostat -0.077 | silmitasertib -0.124 | [5] 0.106

PRKCA (UniProt P17252)
inactive: [1] -0.085 | [2] -0.134 | [3] -0.181 | [4] -0.029 | entinostat 0.057 | vorinostat 0.117 | citarinostat 0.028 | silmitasertib -0.045 | [5] -0.205 | [6] -0.091

PSMD6 (UniProt Q15008)
inactive: [1] -0.028 | [2] 0.037 | [3] -0.024 | [4] 0.082 | entinostat -0.045 | vorinostat -0.001 | citarinostat -0.017 | silmitasertib 0.011 | [5] 0.039 | [6] -0.063

PI4K2B (UniProt Q8TCG2)
active: [2] 0.704
inactive: [1] 0.092 | [3] -0.08 | [4] -0.069 | entinostat 0.066 | vorinostat -0.021 | citarinostat 0.075 | silmitasertib 0.051 | [6] 0.111

PDE6D (UniProt O43924)
inactive: [1] 0.001 | [2] -0.113 | [3] 0.122 | [4] 0.025 | entinostat 0.125 | vorinostat -0.007 | silmitasertib 0.077 | [5] 0.009

PSMC3 (UniProt P17980)
UniProt P17980, sequence (P17980 whole entry, looked up): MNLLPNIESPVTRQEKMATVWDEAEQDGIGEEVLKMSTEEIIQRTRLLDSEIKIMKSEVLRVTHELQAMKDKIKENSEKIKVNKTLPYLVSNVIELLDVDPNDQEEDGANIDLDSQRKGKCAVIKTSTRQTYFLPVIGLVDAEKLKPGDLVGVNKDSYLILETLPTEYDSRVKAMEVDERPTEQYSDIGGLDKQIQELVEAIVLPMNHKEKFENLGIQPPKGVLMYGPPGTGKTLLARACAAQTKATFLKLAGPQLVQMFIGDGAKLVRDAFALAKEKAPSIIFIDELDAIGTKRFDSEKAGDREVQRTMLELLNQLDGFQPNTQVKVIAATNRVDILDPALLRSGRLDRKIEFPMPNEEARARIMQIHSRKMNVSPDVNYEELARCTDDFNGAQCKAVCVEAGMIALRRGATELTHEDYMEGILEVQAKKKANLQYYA
inactive: [1] 0.014 | [2] -0.011 | [3] 0.046 | [4] 0.078 | entinostat -0.024 | vorinostat -0.017 | citarinostat -0.053 | silmitasertib -0.018 | [5] 0.049 | [6] -0.092

PNPLA4 (UniProt P41247)
inactive: [1] 0 | [2] -0.118 | [3] -0.357 | [4] 0.131 | entinostat -0.093 | citarinostat 0.602 | silmitasertib 0.012 | [6] -0.071

PPT1 (UniProt P50897)
UniProt P50897, sequence (P50897 whole entry, looked up): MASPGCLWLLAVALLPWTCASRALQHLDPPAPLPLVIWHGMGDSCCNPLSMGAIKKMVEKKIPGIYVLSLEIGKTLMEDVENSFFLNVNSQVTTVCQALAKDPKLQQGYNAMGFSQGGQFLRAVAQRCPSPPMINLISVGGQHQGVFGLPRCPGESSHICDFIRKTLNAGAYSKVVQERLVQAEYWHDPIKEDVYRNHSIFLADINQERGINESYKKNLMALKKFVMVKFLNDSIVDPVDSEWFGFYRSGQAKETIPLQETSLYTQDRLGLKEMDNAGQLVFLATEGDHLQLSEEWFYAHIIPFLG
active: [3] -0.338
inactive: [1] -0.049 | [2] -0.095 | [4] -0.096 | entinostat -0.03 | vorinostat -0.036 | citarinostat 0.053 | silmitasertib 0.019 | [5] -0.041 | [6] -0.041

PRKD2 isoform 3 (UniProt Q9BZL6)
active: [1] -0.515
inactive: [2] -0.217 | [3] -0.074 | [4] 0 | entinostat 0.331 | vorinostat 0.186 | silmitasertib 0.047 | [5] -0.014

PRKD3 (UniProt O94806)
inactive: [1] -0.565 | [2] -0.263 | [3] -0.285 | [4] -0.213 | entinostat 0.34 | vorinostat 0.096 | silmitasertib 0.021

PHF5A (UniProt Q7RTV0)
UniProt Q7RTV0, sequence (Q7RTV0 whole entry, looked up): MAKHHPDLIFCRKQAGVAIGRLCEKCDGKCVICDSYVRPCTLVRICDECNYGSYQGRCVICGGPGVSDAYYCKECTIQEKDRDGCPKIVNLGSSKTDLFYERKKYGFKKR
inactive: [1] -0.004 | [2] 0.009 | [3] 0.101 | [4] 0.051 | entinostat -0.017 | vorinostat -0.08 | citarinostat 0.014 | silmitasertib 0.082 | [5] -0.024 | [6] -0.003

POLR3D (UniProt P05423)
inactive: [1] -0.061 | [3] -0.115 | [4] -0.028 | entinostat 0.03 | vorinostat 0.158 | silmitasertib 0.078 | [5] 0.032
active: [2] 1.51

PDPK1 (UniProt O15530)
active: [1] 0.238 | [3] -0.314
inactive: [2] -0.111 | [4] -0.061 | entinostat 0.034 | vorinostat 0.108 | citarinostat 0.038 | silmitasertib -0.04 | [5] 0.004 | [6] -0.019

PDCD4 (UniProt Q53EL6)
UniProt Q53EL6, sequence (Q53EL6 whole entry, looked up): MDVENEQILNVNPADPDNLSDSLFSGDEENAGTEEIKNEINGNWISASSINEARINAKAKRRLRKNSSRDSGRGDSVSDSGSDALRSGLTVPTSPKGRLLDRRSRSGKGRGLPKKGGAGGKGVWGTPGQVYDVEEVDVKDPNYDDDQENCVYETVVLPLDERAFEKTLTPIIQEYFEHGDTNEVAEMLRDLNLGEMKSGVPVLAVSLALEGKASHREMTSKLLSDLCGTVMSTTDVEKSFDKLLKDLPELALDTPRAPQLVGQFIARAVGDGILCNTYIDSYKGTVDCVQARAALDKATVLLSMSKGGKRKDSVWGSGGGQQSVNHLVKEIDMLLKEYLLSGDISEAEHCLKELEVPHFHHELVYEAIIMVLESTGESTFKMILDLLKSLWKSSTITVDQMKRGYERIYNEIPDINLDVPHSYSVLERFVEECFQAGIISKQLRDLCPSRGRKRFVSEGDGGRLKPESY
inactive: [1] -0.001 | [2] 0.011 | [3] -0.087 | [4] -0.064 | entinostat -0.044 | vorinostat 0.042 | citarinostat 0.059 | silmitasertib 0.145 | [5] -0.041 | [6] 0.092

POLR2M (UniProt Q6EEV4)
inactive: [1] 0.027 | [2] -0.09 | [3] -0.065 | [4] -0.056 | entinostat -0.148 | citarinostat 0.029 | silmitasertib 0.03 | [5] -0.122 | [6] -0.009

PTK2B (UniProt Q14289)
inactive: [1] 0.076 | [2] 0.091 | [3] -0.13 | [4] -0.092 | entinostat 0.128 | vorinostat 0.011 | silmitasertib 0.054 | [5] 0.072

QRICH1 (UniProt Q2TAL8)
UniProt Q2TAL8, sequence (Q2TAL8 whole entry, looked up): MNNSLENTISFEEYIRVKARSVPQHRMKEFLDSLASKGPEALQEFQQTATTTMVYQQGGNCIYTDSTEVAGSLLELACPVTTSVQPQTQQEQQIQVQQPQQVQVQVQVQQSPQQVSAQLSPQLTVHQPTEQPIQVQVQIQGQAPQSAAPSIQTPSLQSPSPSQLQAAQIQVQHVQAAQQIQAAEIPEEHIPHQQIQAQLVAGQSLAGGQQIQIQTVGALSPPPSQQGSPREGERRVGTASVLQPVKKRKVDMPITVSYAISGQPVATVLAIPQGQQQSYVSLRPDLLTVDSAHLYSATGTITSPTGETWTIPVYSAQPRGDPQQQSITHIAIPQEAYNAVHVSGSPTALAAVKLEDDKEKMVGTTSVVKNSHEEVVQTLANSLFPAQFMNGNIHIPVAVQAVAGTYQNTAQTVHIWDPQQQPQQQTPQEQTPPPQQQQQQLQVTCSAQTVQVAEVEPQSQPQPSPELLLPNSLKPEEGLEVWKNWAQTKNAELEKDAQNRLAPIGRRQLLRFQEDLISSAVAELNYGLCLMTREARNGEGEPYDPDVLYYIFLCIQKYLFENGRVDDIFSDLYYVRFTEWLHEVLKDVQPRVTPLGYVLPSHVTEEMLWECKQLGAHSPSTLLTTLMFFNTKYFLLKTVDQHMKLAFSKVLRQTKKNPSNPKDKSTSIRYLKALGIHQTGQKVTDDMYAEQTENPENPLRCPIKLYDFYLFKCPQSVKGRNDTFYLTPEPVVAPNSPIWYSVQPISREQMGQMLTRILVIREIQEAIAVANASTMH
inactive: [1] -0.043 | [2] -0.119 | [3] -0.137 | [4] -0.093 | entinostat 0.168 | citarinostat 0.11 | silmitasertib 0.047 | [5] -0.276 | [6] 0.027

PHKA1 (UniProt P46020)
inactive: [1] 0.03 | [2] 0.046 | [3] -0.202 | entinostat -0.005 | vorinostat 0.013 | citarinostat 0.128 | silmitasertib 0.004 | [5] 0.027 | [6] -0.068

PEX16 isoform 2 (UniProt Q9Y5Y5)
UniProt Q9Y5Y5, sequence (Q9Y5Y5 whole entry, looked up): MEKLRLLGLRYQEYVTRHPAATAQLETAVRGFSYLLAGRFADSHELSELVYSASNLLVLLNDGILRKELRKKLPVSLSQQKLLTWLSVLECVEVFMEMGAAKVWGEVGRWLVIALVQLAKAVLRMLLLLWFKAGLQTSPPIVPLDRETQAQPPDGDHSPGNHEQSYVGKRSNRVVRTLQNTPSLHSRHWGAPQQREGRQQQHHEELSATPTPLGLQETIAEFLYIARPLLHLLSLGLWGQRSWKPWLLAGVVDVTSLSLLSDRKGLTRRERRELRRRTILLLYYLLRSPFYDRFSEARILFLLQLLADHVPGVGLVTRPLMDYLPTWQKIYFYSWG
inactive: [1] 0.061 | [2] -0.052 | [3] -0.171 | [4] -0.031 | entinostat 0.022 | vorinostat 0.115 | citarinostat 0.081 | silmitasertib -0.025 | [5] 0.033 | [6] -0.051

PRKCG (UniProt P05129)
inactive: [1] -0.064 | [2] -0.043 | [3] -0.086 | [4] 0.068 | entinostat 0.117 | vorinostat 0.109 | citarinostat 0.193 | silmitasertib 0.062 | [5] -0.229 | [6] 0.082

PMVK (UniProt Q15126)
inactive: [1] -0.04 | [2] -0.001 | [3] -0.114 | [4] 0.29 | entinostat -0.08 | vorinostat -0.134 | silmitasertib 0.065 | [5] 0.048

PRPF40A (UniProt O75400)
UniProt O75400, sequence (O75400 whole entry, looked up): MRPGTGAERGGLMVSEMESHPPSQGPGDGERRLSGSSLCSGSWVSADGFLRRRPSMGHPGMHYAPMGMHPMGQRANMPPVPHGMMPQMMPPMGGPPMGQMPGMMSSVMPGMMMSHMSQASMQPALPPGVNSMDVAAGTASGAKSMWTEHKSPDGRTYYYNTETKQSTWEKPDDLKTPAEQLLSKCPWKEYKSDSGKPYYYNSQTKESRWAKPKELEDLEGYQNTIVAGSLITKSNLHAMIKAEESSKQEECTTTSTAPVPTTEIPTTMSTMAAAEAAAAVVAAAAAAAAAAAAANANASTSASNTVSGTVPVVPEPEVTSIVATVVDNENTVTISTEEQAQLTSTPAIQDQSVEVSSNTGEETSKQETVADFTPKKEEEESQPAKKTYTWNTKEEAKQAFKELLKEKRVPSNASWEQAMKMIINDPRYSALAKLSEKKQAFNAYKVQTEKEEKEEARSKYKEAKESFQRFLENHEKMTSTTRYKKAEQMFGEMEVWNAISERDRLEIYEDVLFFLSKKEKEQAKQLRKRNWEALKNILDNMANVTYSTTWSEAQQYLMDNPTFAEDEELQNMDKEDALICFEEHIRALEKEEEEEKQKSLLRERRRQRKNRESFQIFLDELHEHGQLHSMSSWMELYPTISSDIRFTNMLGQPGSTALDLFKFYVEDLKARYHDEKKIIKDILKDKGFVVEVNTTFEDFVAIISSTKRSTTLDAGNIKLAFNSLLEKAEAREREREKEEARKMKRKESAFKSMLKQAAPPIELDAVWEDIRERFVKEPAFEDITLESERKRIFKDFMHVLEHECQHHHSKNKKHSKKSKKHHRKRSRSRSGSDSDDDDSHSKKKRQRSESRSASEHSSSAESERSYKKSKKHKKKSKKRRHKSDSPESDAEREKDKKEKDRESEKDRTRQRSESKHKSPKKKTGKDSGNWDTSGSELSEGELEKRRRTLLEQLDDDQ
inactive: [1] -0.014 | [2] -0.001 | [3] 0 | [4] -0.062 | entinostat 0.114 | vorinostat 0.048 | citarinostat 0.079 | silmitasertib -0.038 | [5] 0.003 | [6] -0.067

PI4K2A (UniProt Q9BTU6)
inactive: [1] 0.033 | [2] 0.204 | [3] -0.152 | [4] -0.05 | entinostat -0.013 | vorinostat 0.039 | citarinostat 0.072 | silmitasertib -0.012 | [5] -0.05 | [6] 0.003

PTP4A2 (UniProt Q12974)
inactive: [1] -0.161 | [2] -0.286 | [3] 0.079 | [4] -0.023 | entinostat 0.011 | citarinostat 0.016 | silmitasertib 0.052 | [5] -0.168 | [6] -0.045

PPID (UniProt Q08752)
UniProt Q08752, sequence (Q08752 whole entry, looked up): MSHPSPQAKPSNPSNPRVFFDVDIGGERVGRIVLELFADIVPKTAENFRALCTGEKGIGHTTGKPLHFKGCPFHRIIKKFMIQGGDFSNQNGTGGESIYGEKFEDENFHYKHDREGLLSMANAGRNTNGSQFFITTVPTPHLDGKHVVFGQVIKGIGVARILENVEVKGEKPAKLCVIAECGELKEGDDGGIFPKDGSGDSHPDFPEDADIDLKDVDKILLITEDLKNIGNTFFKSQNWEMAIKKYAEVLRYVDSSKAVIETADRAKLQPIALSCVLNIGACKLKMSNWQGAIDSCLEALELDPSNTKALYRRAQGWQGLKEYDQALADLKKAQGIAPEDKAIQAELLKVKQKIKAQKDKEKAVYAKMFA
inactive: [1] -0.073 | [2] -0.075 | [3] -0.093 | [4] -0.065 | entinostat 0.049 | vorinostat 0.108 | citarinostat 0.108 | silmitasertib 0.095 | [5] -0.028 | [6] 0

PEX5 isoform 4 (UniProt P50542)
inactive: [1] 0.019 | [2] 0.002 | [4] 0.041 | entinostat 0 | [5] 0.163
